Experimental data as given in PubChem BioAssay AID1159580 (chemical genetic matrix, 2015).
Hit rate of the full screen: of about 5,500 compounds, about 2,000 (36%) were called active. Another 18% or so got no clear call; they are omitted. No stated cut-off is given here; in the data, active means normalized growth mostly below about 0.91 (no sharp cut-off); inconclusive means no clear call, values can overlap the other calls; inactive means mostly above about 0.92. The list shows a part of the results.

Assay: chemical genetic growth profiling, strain panel (AID 1159580);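 further: tested at 20 µM; growth read once vehicle control cultures reached saturation at 30 °C; 1 = growth at the plate median or of vehicle wells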
Details: growth OD

Measured: normalized growth

C[C@]12CCC3c4ccc(O)cc4CCC3C1CC[C@@H]2OC(=O)CCC1CCCC1 (stereo not given in full)
inactive: S. cerevisiae deletion strains, locus YJR075W, strain HOC1, stronger effect = lower value 0.988 | S. cerevisiae deletion strains, locus YKL009W, strain mrt4, stronger effect = lower value 0.986 | S. cerevisiae deletion strains, locus YKL068W, stronger effect = lower value 0.991 | S. cerevisiae deletion strains, locus YKL085W, strain MDH1 (second series), stronger effect = lower value 0.998 | S. cerevisiae deletion strains, locus YKL085W, strain MDH1, stronger effect = lower value 0.998 | S. cerevisiae deletion strains, locus YKL160W, strain elf1, stronger effect = lower value 1.03 | S. cerevisiae deletion strains, locus YKL190W, strain CNB1, stronger effect = lower value 0.992 | S. cerevisiae deletion strains, locus YKR001C, strain vps1, stronger effect = lower value 0.973 | S. cerevisiae deletion strains, locus YKR026C, strain gcn3, stronger effect = lower value 1.01 | S. cerevisiae deletion strains, locus YKR091W, strain srl3, stronger effect = lower value 1.02 | S. cerevisiae deletion strains, locus YLL001W, strain dnm1, stronger effect = lower value 1.03 | S. cerevisiae deletion strains, locus YLL026W, stronger effect = lower value 1.01 | S. cerevisiae deletion strains, locus YLL041C, strain sdh2, stronger effect = lower value 1 | S. cerevisiae deletion strains, locus YLR027C, strain aat2, stronger effect = lower value 0.995 | S. cerevisiae deletion strains, locus YLR039C, strain RIC1, stronger effect = lower value 0.984 | S. cerevisiae deletion strains, locus YLR058C, strain SHM2, stronger effect = lower value 0.991 | S. cerevisiae deletion strains, locus YLR102C, strain apc9, stronger effect = lower value 1.01 | S. cerevisiae deletion strains, locus YLR113W, strain HOG1, stronger effect = lower value 1.06 | S. cerevisiae deletion strains, locus YLR221C, strain rsa3, stronger effect = lower value 1.02 | S. cerevisiae deletion strains, locus YLR258W, strain gsy2, stronger effect = lower value 1.01 | S. cerevisiae deletion strains, locus YLR262C, strain YPT6 (second series), stronger effect = lower value 1.02 | S. cerevisiae deletion strains, locus YLR262C, strain YPT6, stronger effect = lower value 0.897 | S. cerevisiae deletion strains, locus YLR268W, strain sec22, stronger effect = lower value 0.993 | S. cerevisiae deletion strains, locus YLR320W, strain mms22, stronger effect = lower value 1.03 | S. cerevisiae deletion strains, locus YLR330W, strain CHS5, stronger effect = lower value 0.984 | S. cerevisiae deletion strains, locus YLR342W, strain FKS1 (second series), stronger effect = lower value 1 | S. cerevisiae deletion strains, locus YLR342W, strain FKS1, stronger effect = lower value 1.01 | S. cerevisiae deletion strains, locus YLR357W, strain rsc2, stronger effect = lower value 1.03 | S. cerevisiae deletion strains, locus YLR370C, strain arc18, stronger effect = lower value 1.02 | S. cerevisiae deletion strains, locus YLR371W, strain rom2, stronger effect = lower value 1.03 | S. cerevisiae deletion strains, locus YLR384C, strain iki3, stronger effect = lower value 1 | S. cerevisiae deletion strains, locus YLR418C, strain cdc73, stronger effect = lower value 1.03 | S. cerevisiae deletion strains, locus YML016C, strain PPZ1, stronger effect = lower value 0.988 | S. cerevisiae deletion strains, locus YML032C, strain rad52, stronger effect = lower value 0.986 | S. cerevisiae deletion strains, locus YML120C, strain ndi1, stronger effect = lower value 1.03 | S. cerevisiae deletion strains, locus YML124C, strain tub3, stronger effect = lower value 0.991 | S. cerevisiae deletion strains, locus YMR058W, strain fet3, stronger effect = lower value 1.01 | S. cerevisiae deletion strains, locus YMR078C, strain ctf18, stronger effect = lower value 1.01 | S. cerevisiae deletion strains, locus YMR125W, strain sto1, stronger effect = lower value 1.02 | S. cerevisiae deletion strains, locus YMR129W, stronger effect = lower value 1.02 | S. cerevisiae deletion strains, locus YMR205C, strain PFK2, stronger effect = lower value 1.01 | S. cerevisiae deletion strains, locus YMR223W, strain ubp8, stronger effect = lower value 1.04 | S. cerevisiae deletion strains, locus YMR231W, strain pep5, stronger effect = lower value 1 | S. cerevisiae deletion strains, locus YMR307W, strain GAS1, stronger effect = lower value 0.998 | S. cerevisiae deletion strains, locus YNL067W, strain RPL9B, stronger effect = lower value 0.988 | S. cerevisiae deletion strains, locus YNL071W, strain lat1, stronger effect = lower value 1.01 | S. cerevisiae deletion strains, locus YNL128W, strain TEP1, stronger effect = lower value 0.976 | S. cerevisiae deletion strains, locus YNL183C, strain NPR1, stronger effect = lower value 0.982 | S. cerevisiae deletion strains, locus YNL209W, strain ssb2, stronger effect = lower value 1.01 | S. cerevisiae deletion strains, locus YNL233W, strain BNI4, stronger effect = lower value 0.993 | S. cerevisiae deletion strains, locus YNL248C, strain rpa49, stronger effect = lower value 1.02 | S. cerevisiae deletion strains, locus YNL250W, strain rad50, stronger effect = lower value 1.01 | S. cerevisiae deletion strains, locus YNL271C, strain bni1, stronger effect = lower value 0.999 | S. cerevisiae deletion strains, locus YNL298W, strain CLA4, stronger effect = lower value 0.999 | S. cerevisiae deletion strains, locus YNL307C, strain MCK1, stronger effect = lower value 0.996 | S. cerevisiae deletion strains, locus YNL322C, strain KRE1 (second series), stronger effect = lower value 1.04 | S. cerevisiae deletion strains, locus YNL322C, strain KRE1, stronger effect = lower value 0.998 | S. cerevisiae deletion strains, locus YNR049C, strain mso1, stronger effect = lower value 1.03 | S. cerevisiae deletion strains, locus YNR052C, strain pop2, stronger effect = lower value 1.01 | S. cerevisiae deletion strains, locus YOL006C, strain TOP1, stronger effect = lower value 0.976 | S. cerevisiae deletion strains, locus YOL012C, strain htz1 1.23 | S. cerevisiae deletion strains, locus YOL147C, strain pex11, stronger effect = lower value 1.01 | S. cerevisiae deletion strains, locus YOR001W, strain rrp6, stronger effect = lower value 0.995 | S. cerevisiae deletion strains, locus YOR061W, strain CKA2, stronger effect = lower value 0.969 | S. cerevisiae deletion strains, locus YOR069W, strain VPS5, stronger effect = lower value 0.994 | S. cerevisiae deletion strains, locus YOR070C, strain gyp1, stronger effect = lower value 1.02 | S. cerevisiae deletion strains, locus YOR080W, strain dia2, stronger effect = lower value 0.998 | S. cerevisiae deletion strains, locus YOR083W, strain WHI5, stronger effect = lower value 1.05 | S. cerevisiae deletion strains, locus YOR106W, strain vam3, stronger effect = lower value 1.04 | S. cerevisiae deletion strains, locus YOR136W, strain idh2, stronger effect = lower value 0.991 | S. cerevisiae deletion strains, locus YOR144C, strain elg1, stronger effect = lower value 0.992 | S. cerevisiae deletion strains, locus YOR184W, strain ser1, stronger effect = lower value 0.99 | S. cerevisiae deletion strains, locus YOR231W, strain MKK1, stronger effect = lower value 1.07 | S. cerevisiae deletion strains, locus YOR265W, strain rbl2, stronger effect = lower value 1.01 | S. cerevisiae deletion strains, locus YOR270C, strain vph1, stronger effect = lower value 1.06 | S. cerevisiae deletion strains, locus YOR290C, strain snf2, stronger effect = lower value 0.986 | S. cerevisiae deletion strains, locus YOR316C, strain cot1, stronger effect = lower value 0.989 | S. cerevisiae deletion strains, locus YPL051W, strain arl3, stronger effect = lower value 1.01 | S. cerevisiae deletion strains, locus YPL055C, strain LGE1, stronger effect = lower value 0.994 | S. cerevisiae deletion strains, locus YPL078C, strain atp4, stronger effect = lower value 1.04 | S. cerevisiae deletion strains, locus YPL106C, strain sse1, stronger effect = lower value 1.05 | S. cerevisiae deletion strains, locus YPL240C, strain hsp82, stronger effect = lower value 0.996 | S. cerevisiae deletion strains, locus YPL241C, strain CIN2, stronger effect = lower value 0.979 | S. cerevisiae deletion strains, locus YPL256C, strain CLN2, stronger effect = lower value 1.03 | S. cerevisiae deletion strains, locus YPR119W, strain clb2, stronger effect = lower value 1 | S. cerevisiae deletion strains, locus YPR141C, strain kar3, stronger effect = lower value 0.996 | S. cerevisiae deletion strains, locus YPR163C, strain tif3, stronger effect = lower value 1 | S. cerevisiae deletion strains, locus YPR167C, strain met16, stronger effect = lower value 0.997 | S. cerevisiae deletion strains, strain wtn01, stronger effect = lower value 1.01 | S. cerevisiae strains, strain wild type, stronger effect = lower value 0.973
